Laboratory results as given in PubChem BioAssay.
Activity calls are given as the source filed them.

Legend:
[1] = target: Albumin (Bos taurus) (UniProt P02769); assay: compounds binding labelled BSA control protein – biochemical, small-molecule microarray, Alexa647 label, 635/667 nm fluorescence, artefact control for SMM control protein annotation, profiling panel (AID 1118); conditions: BSA-A647 binding, fluorescence 635 nm, higher = more signal;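 note: score merges 667 nm emission intensity and signal-to-noise per printed compound spot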
Albumin (Bos taurus), sequence (P02769 whole entry, looked up): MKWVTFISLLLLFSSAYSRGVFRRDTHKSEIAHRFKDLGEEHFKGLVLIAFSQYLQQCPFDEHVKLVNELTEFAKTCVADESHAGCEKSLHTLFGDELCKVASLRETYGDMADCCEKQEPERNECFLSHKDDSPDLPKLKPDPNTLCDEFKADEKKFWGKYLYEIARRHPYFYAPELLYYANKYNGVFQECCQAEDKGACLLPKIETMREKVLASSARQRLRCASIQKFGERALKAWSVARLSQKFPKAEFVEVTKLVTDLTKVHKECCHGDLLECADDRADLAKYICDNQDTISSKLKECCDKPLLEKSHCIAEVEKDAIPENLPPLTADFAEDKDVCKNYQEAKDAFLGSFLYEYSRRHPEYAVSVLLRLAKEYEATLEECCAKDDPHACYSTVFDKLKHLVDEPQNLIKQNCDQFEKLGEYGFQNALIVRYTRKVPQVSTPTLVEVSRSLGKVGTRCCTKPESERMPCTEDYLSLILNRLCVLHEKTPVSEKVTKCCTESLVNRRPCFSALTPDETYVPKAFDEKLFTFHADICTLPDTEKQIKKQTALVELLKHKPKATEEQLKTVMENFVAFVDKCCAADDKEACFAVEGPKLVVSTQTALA

[2] = probe aXIP binding to arrayed compounds – biochemical, NeuroSMM set, 635/667 nm fluorescence, primary screen (AID 1119); conditions: small-molecule microarray, higher = more signal, called active from +8 up or from −8 down;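 note: probe is the protein aXip251-270 applied at 1 µg/mL to compound-printed slides; binding of probe to printed compounds measured as 667 nm fluorescence plus signal to noise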
[3] = probe aNOTCH3 binding on compound microarray – biochemical, small-molecule microarray, 635/667 nm fluorescence, primary screen (AID 1120); conditions: higher = more signal;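 note: probe is a biotin-tagged antibody raised against NOTCH3 rather than NOTCH3 protein; score merges spot fluorescence near 667 nm with spot signal to noise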
[4] = probe aNOTCH2 binding on compound microarray – biochemical, small-molecule microarray, 635/667 nm fluorescence, primary screen (AID 1121); conditions: higher = more signal;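 note: score merges feature fluorescence read at 667 nm with its signal to noise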
[5] = target: Carbonic anhydrase 2 (Homo sapiens) (UniProt P00918); assay: compounds binding carbonic anhydrase 2 – biochemical, small-molecule microarray, Alexa647-labelled CAII, profiling panel (AID 1122); conditions: CAII-A647 binding fluorescence, higher = more signal
[6] = COS7 lysate on small-molecule microarray, probe aHis, 635 nm (AID 1123); conditions: COS7 cell lysate, fluorescence, higher = more signal;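 note: z-score combines 667nm fluorescence intensity with signal-to-noise per printed compound spot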
[7] = probe aLAP1 signal on lysate-treated microarray – cell lysate, small-molecule microarray, COS7 lysate, primary screen (AID 1124); conditions: probe aLAP1, fluorescence, higher = more signal;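 note: lysate comes from COS7 cells expressing LAP1 and is applied at 0.3 µg/mL; score merges spot fluorescence near 667 nm with signal-to-noise over triplicate slides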
[8] = tested on: Sam68 (KHDRBS1); assay: compounds binding KHDRBS1 protein – biochemical, small-molecule microarray, 635 nm fluorescence, primary screen (AID 1125); conditions: higher = more signal;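 note: score merges 667 nm channel intensity with signal to noise over triplicate slides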
[9] = tested on: Chordin-like protein 2 (CHRDL2); assay: compounds binding chordin-like 2 – biochemical, small-molecule microarray, 635 nm fluorescence, primary screen (AID 1126); conditions: fluorescence 635 nm, higher = more signal;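 note: printed compound slides probed with Chrdl2 protein at 4 µg/mL for 1 h at 4 C; score merges 667 nm emission intensity with signal to noise over three replicate slides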
[10] = target: Concanavalin-A (Canavalia ensiformis) (UniProt P02866); assay: compounds binding concanavalin A lectin – biochemical, small-molecule microarray, Alexa647 label, 635 nm, artefact control for SMM control protein annotation, primary screen (AID 1127); conditions: ConA-A647 binding fluorescence, higher = more signal;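 note: z combines 667 nm emission intensity with signal-to-noise across three replicate slides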
Concanavalin-A (Canavalia ensiformis), sequence (P02866 whole entry, looked up): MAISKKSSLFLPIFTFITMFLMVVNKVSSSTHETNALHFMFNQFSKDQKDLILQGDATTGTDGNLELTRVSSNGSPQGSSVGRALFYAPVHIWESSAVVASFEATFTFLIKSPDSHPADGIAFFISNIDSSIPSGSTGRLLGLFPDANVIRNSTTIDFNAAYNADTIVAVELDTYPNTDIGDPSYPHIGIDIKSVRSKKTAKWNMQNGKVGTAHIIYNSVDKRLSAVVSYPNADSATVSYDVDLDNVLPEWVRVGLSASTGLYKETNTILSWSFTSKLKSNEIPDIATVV

[11] = compounds binding Alexa647 anti-His antibody – biochemical, small-molecule microarray, 635 nm fluorescence, artefact control for SMM control protein annotation, primary screen (AID 1128); conditions: higher = more signal;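 note: score merges feature fluorescence with signal-to-noise for each printed compound spot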
[12] = tested on: Human papillomavirus type 1a E7 protein (residues 1-88); assay: HPV1a E7 small-molecule binders, primary screen, biochemical, small-molecule microarray, residues 1-88, 635 nm (AID 1129); conditions: small-molecule microarray binding, fluorescence 635 nm; higher = more signal
[13] = target: Focal adhesion kinase 1 (Homo sapiens) (UniProt Q05397); assay: PTK2 protein binding on printed compound slides – biochemical, small-molecule microarray, 635/667 nm fluorescence, BSA, DTT, primary screen (AID 1130); conditions: 635 nm fluorescence, higher = more signal;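 note: composite of spot emission at 667 nm and signal to noise over triplicate slides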
Focal adhesion kinase 1 (Homo sapiens), sequence (Q05397 whole entry, looked up): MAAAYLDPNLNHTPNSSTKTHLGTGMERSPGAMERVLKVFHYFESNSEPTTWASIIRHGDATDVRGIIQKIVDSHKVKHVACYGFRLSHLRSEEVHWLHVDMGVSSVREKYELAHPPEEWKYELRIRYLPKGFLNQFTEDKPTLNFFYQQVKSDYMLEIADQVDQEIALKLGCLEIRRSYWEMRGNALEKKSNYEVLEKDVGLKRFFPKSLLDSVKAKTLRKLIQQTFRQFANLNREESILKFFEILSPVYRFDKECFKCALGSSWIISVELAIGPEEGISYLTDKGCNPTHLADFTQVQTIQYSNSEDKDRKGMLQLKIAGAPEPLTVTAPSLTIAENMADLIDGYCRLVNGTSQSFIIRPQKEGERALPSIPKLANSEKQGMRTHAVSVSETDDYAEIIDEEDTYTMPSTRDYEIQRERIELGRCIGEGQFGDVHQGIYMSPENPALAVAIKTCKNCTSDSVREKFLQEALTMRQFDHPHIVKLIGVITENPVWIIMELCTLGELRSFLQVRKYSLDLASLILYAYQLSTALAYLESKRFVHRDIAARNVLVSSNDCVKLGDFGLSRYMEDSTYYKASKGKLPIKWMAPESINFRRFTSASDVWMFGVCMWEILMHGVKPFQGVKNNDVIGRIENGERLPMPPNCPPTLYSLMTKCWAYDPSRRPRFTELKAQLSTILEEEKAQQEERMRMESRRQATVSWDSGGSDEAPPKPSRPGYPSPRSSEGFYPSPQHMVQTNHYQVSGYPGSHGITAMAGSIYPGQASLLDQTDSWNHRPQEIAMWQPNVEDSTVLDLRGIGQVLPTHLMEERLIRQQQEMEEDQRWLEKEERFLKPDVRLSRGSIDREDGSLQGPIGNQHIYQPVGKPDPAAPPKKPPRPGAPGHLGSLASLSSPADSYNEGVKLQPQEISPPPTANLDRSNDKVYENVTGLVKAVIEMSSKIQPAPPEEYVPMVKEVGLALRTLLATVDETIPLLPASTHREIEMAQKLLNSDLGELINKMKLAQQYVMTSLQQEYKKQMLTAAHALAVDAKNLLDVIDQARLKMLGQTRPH

[14] = tested on: Fibrinogen (Alexa647-labelled); assay: Alexa647-fibrinogen binding to printed small molecules – biochemical, small-molecule microarray, 635/667 nm fluorescence, artefact control for SMM control-protein annotation, profiling panel (AID 1131); conditions: fibrinogen-A647 binding fluorescence, higher = more signal;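 note: z-score merges 667 nm fluorescence with per-spot signal-to-noise over triplicate slides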
[15] = target: Follistatin (Homo sapiens) (UniProt P19883); assay: FST protein binding to printed compounds – biochemical, small-molecule microarray, 635/667 nm fluorescence, primary screen (AID 1132); conditions: 635 nm fluorescence, higher = more signal
Follistatin (Homo sapiens), sequence (P19883 whole entry, looked up): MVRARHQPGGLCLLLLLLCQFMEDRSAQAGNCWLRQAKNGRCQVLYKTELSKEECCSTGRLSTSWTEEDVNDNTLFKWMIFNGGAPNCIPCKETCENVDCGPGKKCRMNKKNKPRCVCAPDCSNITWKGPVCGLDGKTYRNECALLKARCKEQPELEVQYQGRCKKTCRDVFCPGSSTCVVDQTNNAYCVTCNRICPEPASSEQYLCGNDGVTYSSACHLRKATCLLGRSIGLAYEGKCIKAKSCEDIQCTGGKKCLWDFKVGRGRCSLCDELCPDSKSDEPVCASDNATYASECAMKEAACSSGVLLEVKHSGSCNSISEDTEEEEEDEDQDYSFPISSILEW

[16] = target: Fibroblast growth factor 2 (Homo sapiens) (UniProt P09038); assay: basic fibroblast growth factor binding to printed compounds – biochemical, small-molecule microarray, 635/667 nm fluorescence, primary screen (AID 1133); conditions: FGF2, fluorescence 635/667, higher = more signal
Fibroblast growth factor 2 (Homo sapiens), sequence (P09038 whole entry, looked up): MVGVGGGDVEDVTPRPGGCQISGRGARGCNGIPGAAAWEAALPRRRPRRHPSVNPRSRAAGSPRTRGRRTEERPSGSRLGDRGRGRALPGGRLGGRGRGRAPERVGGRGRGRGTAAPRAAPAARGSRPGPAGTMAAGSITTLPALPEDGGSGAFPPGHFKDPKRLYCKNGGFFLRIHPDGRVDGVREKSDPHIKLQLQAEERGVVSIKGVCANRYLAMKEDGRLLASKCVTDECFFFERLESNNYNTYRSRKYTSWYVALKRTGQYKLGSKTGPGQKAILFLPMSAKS

[17] = JC-1 mitochondrial potential readout, lung cancer cells – cell-based, A549, JC-1 fluorescence, basal, 24 h, 100 nL, profiling panel (AID 1138); conditions: higher = more signal;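 note: A549 lung adenocarcinoma cells under basal conditions with no added stimulus; test concentration not given here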
[18] = tested on: Lefty1; assay: Lefty1 protein binding to printed compounds – biochemical, small-molecule microarray, 635/667 nm fluorescence, primary screen (AID 1139); conditions: fluorescence 635/667, higher = more signal
[19] = tested on: wheat germ agglutinin (Triticum aestivum), Alexa647-labelled; assay: Alexa647-WGA lectin binding to printed small molecules – biochemical, small-molecule microarray, 635/667 nm fluorescence, artefact control for SMM control-protein annotation, profiling panel (AID 1140); conditions: WGA-A647 binding, 635 nm fluorescence, higher = more signal;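 note: score merges 667 nm feature emission with signal to noise over triplicate slides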
[20] = target: Luciferin 4-monooxygenase (Photinus pyralis) (UniProt P08659); assay: inhibition of purified Photinus pyralis luciferase – biochemical, luminescence, purified enzyme, 2006 set, primary screen (AID 1141); conditions: purified firefly luciferase, SteadyGlo luminescence, 30 min; higher = more signal, called active from +8 up or from −8 down;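 note: cell-free assay with purified firefly luciferase at 100 ng per well in PBS; test concentration not given here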
Luciferin 4-monooxygenase (Photinus pyralis), sequence (P08659 whole entry, looked up): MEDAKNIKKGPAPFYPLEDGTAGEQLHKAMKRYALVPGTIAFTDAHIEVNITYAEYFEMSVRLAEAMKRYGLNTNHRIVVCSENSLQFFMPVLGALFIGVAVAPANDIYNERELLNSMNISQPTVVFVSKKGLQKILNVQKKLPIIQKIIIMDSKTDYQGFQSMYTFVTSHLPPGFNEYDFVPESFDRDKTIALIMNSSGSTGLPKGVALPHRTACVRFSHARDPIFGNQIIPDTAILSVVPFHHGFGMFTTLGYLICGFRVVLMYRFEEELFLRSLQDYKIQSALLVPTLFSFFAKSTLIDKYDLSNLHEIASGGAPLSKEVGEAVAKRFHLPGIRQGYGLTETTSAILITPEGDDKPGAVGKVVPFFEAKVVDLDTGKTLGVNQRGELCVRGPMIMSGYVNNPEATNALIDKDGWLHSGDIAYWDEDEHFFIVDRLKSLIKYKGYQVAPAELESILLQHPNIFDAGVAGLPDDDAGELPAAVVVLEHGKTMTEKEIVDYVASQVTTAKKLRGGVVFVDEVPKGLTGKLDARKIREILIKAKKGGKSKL

| Compound | composite z-score [1] | composite Z-score [2] | composite z-score [3] | composite z-score [4] | composite z-score [5] | composite z-score [6] | composite z-score [7] | composite z-score [8] | composite z-score [9] | composite z-score [10] | composite z-score [11] | composite z-score [12] | composite z-score [13] | composite z-score [14] | composite z-score [15] | composite z-score [16] | z-score [17] | composite z-score [18] | composite z-score [19] | z-score [20] |
| --- | --- | --- | --- | --- | --- | --- | --- | --- | --- | --- | --- | --- | --- | --- | --- | --- | --- | --- | --- | --- |
| Cc1ccc(S[C@]2(C(=O)NCCCN(C)C)CC(=O)N(C3Cc4ccccc4C3)[C@@H]2c2ccc(CO)cc2I)cc1 | 0.827 | 0.42 (inactive) | -0.0569 | -0.18 | 0.715 | 0.83 | -0.312 | 0.125 | -0.745 | 0.441 | 0.0192 | 0.132 | -0.0489 | 0.493 | 0.135 | -0.813 | -0.522 | -0.515 | 0.0805 | -0.222 (inactive) |
| NC(=O)N1C(=O)C2C(C1=O)C1C=C(CCCO)C2C(c2ccc(CN3CCCC3)cc2)N1Cc1cc2c(cc1Br)OCO2 (stereo not given) | -0.939 | -0.328 (inactive) | -0.323 | -0.117 | 0.339 | 0.344 | 0.117 | -0.312 | 0.192 | -0.129 | 0.197 | -0.445 | -0.214 | -0.713 | 0.583 | 1.2 | -0.193 | 0.117 | -0.419 | 0.542 (inactive) |
| C=CCOC(=O)[C@@H]1[C@H]2C(=O)O[C@H](c3ccccc3)[C@H](c3ccccc3)N2[C@H](c2ccc(OCCOC(=O)[C@H]3C[C@H]4C(=O)N[C@@H](CCCCN(C)C)C(=O)N4[C@H]3c3ccc(O)cc3)cc2)[C@@]12C(=O)Nc1ccc(I)cc12 | -0.839 | 0.929 (inactive) | 0.0006 | -0.0698 | 0.426 | 1.95 | 0.148 | 1.29 | 1.1 | 1.15 | 1.2 | 1.17 | 1.03 | 0.541 | 1.4 | 1.37 | -0.641 | 1.58 | 0.538 | -4.54 (inactive) |
| CC(C)NC(=O)[C@@]1(c2ccc([N+](=O)[O-])cc2)CC(=O)N(CC23CC4CC(CC(C4)C2)C3)[C@@H]1c1ccc(CO)cc1 | 0.0436 | 0.655 (inactive) | 1.07 | 0.427 | 0.195 | 2.79 | 0.885 | 1.29 | 1.21 | 1.12 | 0.999 | 1.18 | 0.601 | 0.948 | 1.35 | 1.55 | -0.237 | 1.51 | 0.738 | 0.346 (inactive) |
| CN(C)CCCNC(=O)[C@@H]1c2ccccc2C(=O)N(Cc2ccccc2C(F)(F)F)[C@H]1c1ccc(CO)cc1 | 0.334 | 0.0871 (inactive) | -0.0106 | -0.0996 | 0.338 | 1.35 | 0.2 | 0.793 | -1.5 | 0.0021 | -1.51 | 0.197 | -0.142 | -0.126 | 0.0865 | -0.361 | 2.89 | -0.913 | 0.1 | -1.13 (inactive) |
| CC(C)[Si](C#CCCc1ccccc1)(O[C@H](c1ccccc1)c1cn(Cc2ccccc2)nn1)C(C)C | 0.246 | 0.546 (inactive) | 0.073 | -0.115 | 0.204 | 1.12 | 0.0218 | 1.02 | 0.721 | 0.949 | 0.269 | 1.09 | 0.104 | 0.642 | 0.709 | 0.368 | 0.26 | 0.919 | 0.782 | 0.898 (inactive) |
| C=CCC(OC(C)=O)[C@@H]1[C@@H](N(Cc2cc3ccccc3o2)C(=O)Cc2ccc(OC)cc2)c2cc(OCCCO)ccc2N1C(=O)c1ccc2ccccc2n1 (stereo not given in full) | 0.277 | -0.0847 (inactive) | 0.0642 | -0.0303 | -0.0176 | 0.361 | -0.156 | -0.11 | 0.498 | 0.0557 | 0.264 | -0.314 | 0.138 | 0.301 | 0.654 | 0.0376 | -0.194 | 0.0249 | -0.0063 | -0.219 (inactive) |
| O=C1C2C=CC(C(O)C3CCCCC3)N(n3cnnc3)C2C(=O)N1Cc1ccccc1 (stereo not given) | 0.835 | 0.288 (inactive) | 0.341 | -0.0527 | 0.597 | 2.23 | 0.343 | 1.29 | -0.0651 | 0.698 | -0.526 | 1.17 | 0.377 | 0.983 | 1.26 | 0.287 | -1.96 | 1.27 | 1.26 | 1.54 (inactive) |
| COC(=O)[C@]1(CCC(=O)OC(C)(C)C)N=C(c2ccc(OCCCO)cc2)O[C@@H]1c1ccccc1N=[N+]=[N-] | -0.257 | 0.62 (inactive) | -0.122 | -0.0618 | 0.589 | 1.63 | 0.254 | 0.68 | -0.444 | 0.589 | 0.477 | 0.993 | -0.212 | -0.306 | 1.29 | 0.626 | 1.3 | -0.0341 | 0.658 | -6.42 (inactive) |
| COCCOC(=O)N1C(=O)[C@@]2(c3cc(C#CCC(C(=O)OC)C(=O)OC)ccc31)[C@H](C(N)=O)[C@H]1C(=O)O[C@H](c3ccccc3)[C@H](c3ccccc3)N1[C@@H]2c1ccc(O)cc1 | 0.751 | -0.642 (inactive) | 0.104 | -0.0282 | 0.407 | 1.97 | 0.134 | 1.3 | 0.778 | 0.951 | 2.22 | 1.23 | 0.601 | 0.92 | 1.33 | 0.468 | -2.31 | 1 | 1.06 | -0.878 (inactive) |
| COCC(=C=CC[C@H](O)c1ccccc1OCCO)C[C@H](O)COCc1ccccc1 | 0.816 | 0.0117 (inactive) | 0.304 | -0.148 | 0.505 | 2.08 | 1.81 | 1.14 | 0.0973 | 0.245 | 2.34 | 1.19 | 0.516 | 0.272 | 0.792 | 0.659 | 1.26 | 0.632 | 0.0903 | -1.06 (inactive) |
